Source: the supplement of paper PMC8728848
The entries come from a sample that favours the strongest signals as a whole.

Experiments:
Test in all cases: glycan array binding signal (z-score within array); higher = stronger binding
Conditions in all cases: glycan notation: IUPAC condensed, linker removed
[1] = target: Gal3S(b1-3)[Fuc(a1-4)]GlcNAc
Outline: (§1)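 Glycan array data came from 3228 arrays in the Consortium for Functional Glycomics database, and only arrays with an available protein sequence were kept. Glycan names were put into IUPAC-condensed notation, and columns mapping to the same glycan were averaged. The binding signal is a within-array Z-score, averaged across arrays of one protein sequence run at different concentrations or buffers and across linkers. A negative Z-score can be read as non-binding.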

Gal6P(b1-4)GlcNAc = target: Gal6P(b1-4)GlcNAc
Outline: as §1

GalNAc(a1-3)Gal = target: GalNAc(a1-3)Gal
Outline: as §1

GalNAc(a1-3)GalNAc = target: GalNAc(a1-3)GalNAc
Outline: as §1

GalNAc(b1-4)GlcNAc = target: GalNAc(b1-4)GlcNAc
Outline: as §1

[2] = target: GlcNAc(a1-4)Gal(b1-4)GlcNAc(b1-3)Gal(b1-4)GlcNAc(b1-3)Gal(b1-4)GlcNAc
Outline: as §1

[3] = target: GlcNAc(b1-3)Gal(b1-4)GlcNAc(b1-2)[GlcNAc(b1-3)Gal(b1-4)GlcNAc(b1-6)]Man(a1-6)[GlcNAc(b1-3)Gal(b1-4)GlcNAc(b1-2)Man(a1-3)]Man(b1-4)GlcNAc(b1-4)GlcNAc
Outline: as §1

[4] = target: GlcNAc(b1-3)Gal(b1-4)GlcNAc(b1-3)Gal(b1-4)GlcNAc
Outline: as §1

[5] = target: GlcNAc(b1-3)Gal(b1-4)GlcNAc(b1-3)Gal(b1-4)GlcNAc(b1-3)Gal(b1-4)GlcNAc(b1-2)Man(a1-3)[GlcNAc(b1-3)Gal(b1-4)GlcNAc(b1-3)Gal(b1-4)GlcNAc(b1-3)Gal(b1-4)GlcNAc(b1-2)Man(a1-6)]Man(b1-4)GlcNAc(b1-4)[Fuc(a1-6)]GlcNAc
Outline: as §1

[6] = target: GlcNAc(b1-3)Gal(b1-4)GlcNAc(b1-3)[GlcNAc(b1-3)Gal(b1-4)GlcNAc(b1-3)]GalNAc
Outline: as §1

[7] = target: GlcNAc(b1-3)[GlcNAc(b1-4)][GlcNAc(b1-6)]GlcNAc
Outline: as §1

[8] = target: GlcNAc(b1-3)[GlcNAc(b1-6)]GalNAc
Outline: as §1

[9] = target: GlcNAc(b1-4)GlcNAc(b1-4)GlcNAc
Outline: as §1

Kdn(a2-3)Gal(b1-3)GlcNAc = target: Kdn(a2-3)Gal(b1-3)GlcNAc
Outline: as §1

[10] = target: Man(a1-2)Man(a1-2)Man(a1-3)Man
Outline: as §1

[11] = target: Man(a1-2)Man(a1-2)Man(a1-6)[Man(a1-3)]Man
Outline: as §1

Man(a1-2)Man(a1-3)Man = target: Man(a1-2)Man(a1-3)Man
Outline: as §1

[12] = target: Man(a1-2)Man(a1-3)[Man(a1-2)Man(a1-6)]Man
Outline: as §1

[13] = target: Man(a1-2)Man(a1-3)[Man(a1-2)Man(a1-6)]Man(a1-6)[Man(a1-2)Man(a1-2)Man(a1-3)]Man
Outline: as §1

[14] = target: Man(a1-2)Man(a1-6)[Man(a1-3)]Man(a1-6)[Man(a1-2)Man(a1-2)Man(a1-3)]Man(b1-4)GlcNAc(b1-4)GlcNAc
Outline: as §1

Man(a1-3)[Man(a1-6)]Man = target: Man(a1-3)[Man(a1-6)]Man
Outline: as §1

[15] = target: Man(a1-3)[Man(a1-6)]Man(a1-6)[Man(a1-2)Man(a1-3)]Man(b1-4)GlcNAc(b1-4)GlcNAc
Outline: as §1

[16] = target: Neu5Ac(a2-3)Gal(b1-3)GalNAc(b1-4)Gal(b1-4)Glc
Outline: as §1

[17] = target: Neu5Ac(a2-3)Gal(b1-3)GlcNAc6S
Outline: as §1

[18] = target: Neu5Ac(a2-3)Gal(b1-3)[GlcNAc(b1-6)]GalNAc
Outline: as §1

[19] = target: Neu5Ac(a2-3)Gal(b1-3)[Neu5Ac(a2-6)]GalNAc
Outline: as §1

[20] = target: Neu5Ac(a2-3)Gal(b1-4)GlcNAc(b1-2)Man(a1-3)[GlcNAc(b1-4)][Neu5Ac(a2-3)Gal(b1-4)GlcNAc(b1-2)Man(a1-6)]Man(b1-4)GlcNAc(b1-4)GlcNAc
Outline: as §1

[21] = target: Neu5Ac(a2-3)Gal(b1-4)GlcNAc(b1-3)Gal(b1-3)GlcNAc
Outline: as §1

[22] = target: Neu5Ac(a2-3)Gal(b1-4)GlcNAc(b1-3)Gal(b1-4)GlcNAc(b1-3)Gal(b1-4)GlcNAc(b1-2)Man(a1-3)[Neu5Ac(a2-3)Gal(b1-4)GlcNAc(b1-3)Gal(b1-4)GlcNAc(b1-3)Gal(b1-4)GlcNAc(b1-2)Man(a1-6)]GalNAc
Outline: as §1

[23] = target: Neu5Ac(a2-3)Gal(b1-4)[Fuc(a1-3)]GlcNAc(b1-6)[Gal(b1-3)]GalNAc
Outline: as §1

[24] = target: Neu5Ac(a2-6)Gal(b1-4)GlcNAc(b1-2)Man(a1-3)[Neu5Ac(a2-6)Gal(b1-4)GlcNAc(b1-2)Man(a1-6)]Man(b1-4)GlcNAc(b1-4)[Fuc(a1-6)]GlcNAc
Outline: as §1

[25] = target: Neu5Ac(a2-6)Gal(b1-4)GlcNAc(b1-2)Man(a1-6)Man(b1-4)GlcNAc(b1-4)GlcNAc
Outline: as §1

[26] = target: Neu5Ac(a2-6)Gal(b1-4)GlcNAc(b1-6)GalNAc
Outline: as §1

B1: Mincle (Bos taurus) (protein)
chain: MNSSTSPASQTERRCFSFQLFSWAIAGTSILLLSACFITRCVVTYSIFQLCDEKKFQPPGDSMELSCYNDGSGSVKNCCPLKWFHFQSSCYLFSPDTMSWRASLKNCSSMGAHLVVINTQEEQEFLYYTKPRKKEFYIGLTDQVTEGQWQWVDGTPFTKSLSFWDAGEPNNLVIVEDCATIRDSSNPRQNWNDVPCFFNMFRVCEMPERKI
Question: Which “glycan array binding signal (z-score)” value [1] does the source give for B1 here?
Answer: Its value is 3.35.

Question: And the “glycan array binding signal (z-score)” value (Gal6P(b1-4)GlcNAc)?
Answer: Its value is -0.035.

Question: And the “glycan array binding signal (z-score)” value (GalNAc(a1-3)Gal)?
Answer: Its value is -1.18.

Question: What about the “glycan array binding signal (z-score)” value (GalNAc(a1-3)GalNAc) of the same binder?
Answer: The value was 0.166.

Question: And the “glycan array binding signal (z-score)” value (GalNAc(b1-4)GlcNAc)?
Answer: Its value is -0.149.

Question: What about the “glycan array binding signal (z-score)” value [2] of the same binder?
Answer: The value was 0.104.

Question: What about the “glycan array binding signal (z-score)” value [3] of the same binder?
Answer: Its value is 1.42.

Question: What about the “glycan array binding signal (z-score)” value [4] of the same binder?
Answer: The value was -0.57.

Question: And the “glycan array binding signal (z-score)” value [5]?
Answer: Its value is -0.142.

Question: And the “glycan array binding signal (z-score)” value [6]?
Answer: The value was 0.084.

Question: And the “glycan array binding signal (z-score)” value [7]?
Answer: Its value is 5.17.

Question: And the “glycan array binding signal (z-score)” value [8]?
Answer: Its value is 0.888.

Question: And the “glycan array binding signal (z-score)” value [9]?
Answer: Its value is -0.899.

Question: What about the “glycan array binding signal (z-score)” value (Kdn(a2-3)Gal(b1-3)GlcNAc) of the same binder?
Answer: The value was 0.033.

Question: What about the “glycan array binding signal (z-score)” value [10] of the same binder?
Answer: The value was 6.56.

Question: What about the “glycan array binding signal (z-score)” value [11] of the same binder?
Answer: The value was 4.79.

Question: And the “glycan array binding signal (z-score)” value (Man(a1-2)Man(a1-3)Man)?
Answer: Its value is 3.01.

Question: What about the “glycan array binding signal (z-score)” value [12] of the same binder?
Answer: Its value is 7.29.

Question: And the “glycan array binding signal (z-score)” value [13]?
Answer: Its value is 3.54.

Question: And the “glycan array binding signal (z-score)” value [14]?
Answer: The value was 0.474.

Question: And the “glycan array binding signal (z-score)” value (Man(a1-3)[Man(a1-6)]Man)?
Answer: The value was 6.16.

Question: What about the “glycan array binding signal (z-score)” value [15] of the same binder?
Answer: Its value is 3.43.

Question: And the “glycan array binding signal (z-score)” value [16]?
Answer: The value was -1.13.

Question: And the “glycan array binding signal (z-score)” value [17]?
Answer: Its value is 1.11.

Question: And the “glycan array binding signal (z-score)” value [18]?
Answer: Its value is -0.595.

Question: What about the “glycan array binding signal (z-score)” value [19] of the same binder?
Answer: Its value is -0.943.

Question: And the “glycan array binding signal (z-score)” value [20]?
Answer: The value was 0.061.

Question: What about the “glycan array binding signal (z-score)” value [21] of the same binder?
Answer: Its value is 0.02.

Question: And the “glycan array binding signal (z-score)” value [22]?
Answer: The value was 4.3.

Question: And the “glycan array binding signal (z-score)” value [23]?
Answer: The value was 0.16.

Question: And the “glycan array binding signal (z-score)” value [24]?
Answer: The value was 0.527.

Question: What about the “glycan array binding signal (z-score)” value [25] of the same binder?
Answer: The value was 0.271.

Question: What about the “glycan array binding signal (z-score)” value [26] of the same binder?
Answer: Its value is 0.439.
